Results reported in PubChem BioAssay (EPA / NIEHS).
The source made the active and inactive calls. Rule for the calls: active = hit-call score of the fitted dose curve at least 0.9, where 1 is the maximum; inactive = score below 0.9.

Assays:
Conditions in all cases: mRNA level, 48 h; actives raise or lower the signal
[1] = read-out: Glutathione S-transferase M3 (GSTM3), GSTM3 (gene 2947); assay: LTEA_HepaRG_GSTM3: Life Technologies and Expression Analysis (LTEA) Assay for Glutathione S-transferase M3 (GSTM3) using HepaRG (AID 2283501)
In short: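 qRT-PCR read-out of GSTM3 transcript, normalized to three housekeeping genes, from human HepaRG cells after 48 h chemical exposure. Eight-point half-log series, top 100 uM, 0.5% DMSO vehicle; gain or loss fitted relative to DMSO baseline.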

[2] = read-out: Heat shock 70 kDa protein 1 (HSPA1A), gene 3303; assay: LTEA_HepaRG_HSPA1A: Life Technologies and Expression Analysis (LTEA) Assay for Heat shock 70 kDa protein 1 (HSPA1A) using HepaRG (AID 2283502)
In short: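 An oxidative-stress marker readout: HepaRG cells treated 48 h in duplicate with an eight-point series (highest 100 uM) had HSPA1A mRNA quantified by TaqMan qRT-PCR. Activity was fitted in both directions using 0.5% DMSO as baseline.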

[3] = read-out: Hypoxia-inducible factor 1-alpha (Homo sapiens) (UniProt Q16665); assay: LTEA_HepaRG_HIF1A: Life Technologies and Expression Analysis (LTEA) Assay for Hypoxia-inducible factor 1 (HIF1A) Trancription factor using HepaRG (AID 2283503);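 note: HIF1A transcript by TaqMan qRT-PCR normalized to ACTB GAPDH and POLR2A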
In short: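 Gain- or loss-of-signal HIF1A mRNA changes are fitted against a DMSO baseline. HepaRG cultures receive eight concentrations, highest 100 uM, for 48 h in serum-free induction medium with 0.5% DMSO.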

[4] = read-out: 3-Hydroxy-3-Methylglutaryl-CoA Synthase 2 (HMGCS2), HMGCS2 (gene 3158); assay: LTEA_HepaRG_HMGCS2: Life Technologies and Expression Analysis (LTEA) Assay for 3-Hydroxy-3-Methylglutaryl-CoA Synthase 2 (HMGCS2) using HepaRG (AID 2283504)
In short: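 qRT-PCR read-out of HMGCS2 transcript, normalised to three housekeeping genes, in HepaRG cells after 48 h chemical exposure. Eight-point curves from 100 uM, half-log dilutions, 0.5% DMSO vehicle; gain or loss fitted relative to DMSO baseline.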

HGF (gene 3082) = assay: LTEA_HepaRG_HGF: Life Technologies and Expression Analysis (LTEA) Assay for Hepatocyte Growth Facto (HGF) using HepaRG (AID 2283505)
In short: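 HepaRG, 48 h dosing, 8-pt half-log series from 100 uM in 0.5% DMSO, duplicates. Readout: TaqMan qRT-PCR of HGF mRNA, housekeeping-normalized; bidirectional curve fit vs DMSO baseline.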

[5] = read-out: Insulin Like Growth Factor 1 (IGF1), IGF1 (gene 3479); assay: LTEA_HepaRG_IGF1: Life Technologies and Expression Analysis (LTEA) Assay for Insulin Like Growth Factor 1 (IGF1) using HepaRG (AID 2283506)
In short: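 Endpoint: IGF1 mRNA change by qRT-PCR, housekeeping-normalized, fitted bidirectionally relative to 0.5% DMSO vehicle. Human HepaRG cells were treated 48 h in serum-free induction medium, eight half-log concentrations topping at 100 uM.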

[6] = read-out: Intercellular Adhesion Molecule 1 (ICAM1), ICAM1 (gene 3383); assay: LTEA_HepaRG_ICAM1: Life Technologies and Expression Analysis (LTEA) Assay for Intercellular Adhesion Molecule 1 (ICAM1) using HepaRG (AID 2283507)
In short: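 HepaRG, 48 h exposure, 8-pt half-log series from 100 uM, 0.5% DMSO vehicle, duplicates. Readout: TaqMan qRT-PCR mRNA, housekeeping-normalized (ACTB/GAPDH/POLR2A). Bidirectional curve fit vs DMSO baseline.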

[7] = read-out: Insulin-like growth factor-binding protein 1 (IGFBP1), IGFBP1 (gene 3484); assay: LTEA_HepaRG_IGFBP1: Life Technologies and Expression Analysis (LTEA) Assay for Insulin-like growth factor-binding protein 1 (IGFBP1) using HepaRG (AID 2283508)
In short: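 qRT-PCR mRNA read-out (TaqMan, Fluidigm array), normalised to three housekeeping genes; HepaRG cells, 48 h exposure, 8-pt half-log series from 100 uM, 0.5% DMSO vehicle; bidirectional curve fit vs DMSO baseline.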

[8] = read-out: Interleukin 6 (IL6), IL6 (gene 3569); assay: LTEA_HepaRG_IL6: Life Technologies and Expression Analysis (LTEA) Assay for Interleukin 6 (IL6) using HepaRG (AID 2283509)
In short: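 Transcript levels, normalized to three housekeeping genes, were quantified by qRT-PCR after 48 h chemical treatment of HepaRG cells. Eight-point half-log series from 100 uM in 0.5% DMSO, duplicates. Fitted both directions against DMSO baseline.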

[9] = read-out: Interleukin 6 Receptor (IL6R), IL6R (gene 3570); assay: LTEA_HepaRG_IL6R: Life Technologies and Expression Analysis (LTEA) Assay for Interleukin 6 Receptor (IL6R) using HepaRG (AID 2283510)
In short: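 In this HepaRG screen, test chemicals act on cells for 48 h at up to 100 uM (eight half-log points, duplicate wells). IL6R expression is quantified by qRT-PCR after normalization to ACTB, GAPDH and POLR2A, with DMSO as baseline.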

Measured: outcome

Hypoxia-inducible factor 1-alpha (Homo sapiens), sequence (Q16665 whole entry, looked up): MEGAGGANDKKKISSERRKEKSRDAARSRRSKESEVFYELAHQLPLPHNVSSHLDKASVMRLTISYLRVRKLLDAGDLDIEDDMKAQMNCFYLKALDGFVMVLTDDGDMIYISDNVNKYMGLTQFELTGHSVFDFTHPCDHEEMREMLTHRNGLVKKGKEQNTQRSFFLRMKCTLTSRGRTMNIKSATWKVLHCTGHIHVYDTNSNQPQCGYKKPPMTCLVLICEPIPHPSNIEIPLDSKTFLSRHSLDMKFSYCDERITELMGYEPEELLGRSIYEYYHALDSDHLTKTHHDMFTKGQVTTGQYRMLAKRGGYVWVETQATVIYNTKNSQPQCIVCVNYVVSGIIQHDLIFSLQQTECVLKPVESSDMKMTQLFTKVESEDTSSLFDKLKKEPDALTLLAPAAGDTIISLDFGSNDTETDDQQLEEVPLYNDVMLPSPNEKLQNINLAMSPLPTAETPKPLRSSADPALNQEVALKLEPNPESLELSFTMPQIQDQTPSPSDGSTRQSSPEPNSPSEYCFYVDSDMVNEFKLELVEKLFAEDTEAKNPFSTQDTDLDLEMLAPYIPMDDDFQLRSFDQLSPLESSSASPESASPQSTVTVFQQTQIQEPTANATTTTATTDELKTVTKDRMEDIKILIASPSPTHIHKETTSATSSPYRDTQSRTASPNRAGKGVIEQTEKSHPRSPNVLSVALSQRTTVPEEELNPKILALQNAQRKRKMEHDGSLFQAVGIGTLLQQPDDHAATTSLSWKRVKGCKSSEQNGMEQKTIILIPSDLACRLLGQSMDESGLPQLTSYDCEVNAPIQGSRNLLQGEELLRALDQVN

O=C(O)c1ccc([N+](=O)[O-])cc1
inactive: all assays above
